Reference: PubChem BioAssay
The source made the active and inactive calls.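 How the source made its calls, unless noted: active means visual image review flags a hit and inhibition of aggregation exceeds 20%; inconclusive means visual hit but inhibition at or below 20%; inactive means no hit on visual image review.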

How the values were obtained:
[1] = inhibitors of TNFa-induced NFkB p65 translocation, primary screen, imaging, HUVEC, MLSMR starter and 10KST1 sets (AID 438;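 active means inhibition above 20% together with a positive visual image hit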;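 further: compound added about 3h40 before a 20 min TNFalpha stimulation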;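 on inhibition: signal is the nuclear over cytoplasmic p65 intensity ratio per well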); conditions: HUVEC TNFa-induced p65 nuclear translocation; cell count: measured here: nuclei count (cytotoxicity indicator), at 2.08 µM; inhibition: at 2 µM, stronger effect = higher value, 0% TNFa-plus-vehicle, 100% no-TNFa wells
[2] = reduction of polyQ htt aggregates in cells – imaging, exon1htt(103Q)mCFP cells, high-content imaging, primary screen (AID 483); conditions: exon1htt(103Q)mCFP cell line, aggregate imaging, at 2 µM; inhibition of aggregation: stronger effect = higher value; nuclei count: measured here: cell count, toxicity;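 further: compound exposure lasted 3 days before fixation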;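 on nuclei count: percent of the per-plate median nuclei count of sample wells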
[3] = endothelial E-selectin expression blockers – imaging, HUVEC, immunofluorescence, MLSMR starter and 10KST1 sets, primary screen (AID 487;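 active means visually confirmed hit in the image check and inhibition above 20%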;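 on inhibition: signal is fraction of cell area covered by stained E-selectin grains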;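 on nuclei count: 100% = median nuclei count of all wells on the same plate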); conditions: HUVEC TNFalpha-induced E-selectin immunofluorescence imaging, at 2 µM; inhibition: stronger effect = higher value; nuclei count: measured here: cell number, toxicity
[4] = target: Voltage-gated potassium channel subunit beta-2 (Rattus norvegicus) (UniProt P62483); test: inhibitors of rat Kvbeta2 reductase activity – biochemical, NADPH fluorescence, primary screen (AID 622;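 active means fluorescence slope higher than the sample average by over 3 SD, cut at about -0.22 in these data, passing the limit was not always enough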;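 further: slope of raw intensity against log time taken from 70 to 1610 s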); conditions: recombinant KvBeta, 4-cyanobenzaldehyde reduction, at 10 µM, stronger effect = higher value
[5] = target: Voltage-gated potassium channel subunit beta-2 (Rattus norvegicus) (UniProt P62483); test: enhancers of rat Kvbeta2 NADPH turnover – biochemical, NADPH fluorescence, primary screen (AID 623;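 active means NADPH fluorescence slope more negative than the mean of all samples by about 3 SD, 99.7% confidence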;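 further: fluorescence intensity change per second fitted from 20 to 320 s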); conditions: Recombinant KvBeta, NADPH fluorescence decrease slope, 10 min; at 10 µM; stronger effect = lower value
[6] = target: Alpha-2C adrenergic receptor (Homo sapiens) (UniProt P18825); test: compounds altering alpha2C-coupled GIRK flux – cell-based, HEK293 alpha2C/GIRK1/2, thallium flux, primary screen (AID 624;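 active means fluorescence slope after compound addition differing from the mean of all screened samples at 99.7% confidence, in either direction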;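 further: slope of fluorescence ratio to pre-addition baseline per second over 15 to 24 s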); conditions: thallium flux BTC fluorescence, at 10 µM, actives lie on both sides
[7] = blockers of RIG-like receptor reporter activation – cell-based, Sendai virus stimulus, luciferase, 10K MLSCN set, TLR/RLR signaling modifier project, primary screen (AID 602276;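 active means inhibition at or above 50% at 10 µM; inactive means inhibition below 50%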;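 further: firefly luciferase from ISG56 promoter only with Renilla not read in this screen; 0% = Sendai virus plus DMSO and 100% = medium plus DMSO without virus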); conditions: HEK293 RL24 IRF3 luciferase reporter, at 10 µM, stronger effect = higher value
[8] = TLR3 IRF3 reporter activation blockers – cell-based, poly I:C stimulus, luciferase, 10K MLSCN set, primary screen (AID 602277;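 active means inhibition of the reporter signal at or above 50%; inactive means inhibition below 50%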); conditions: HEK293-TLR3 RL24 IRF3 luciferase reporter, at 10 µM, stronger effect = higher value

Chain of Voltage-gated potassium channel subunit beta-2 (Rattus norvegicus) (P62483 whole entry, looked up): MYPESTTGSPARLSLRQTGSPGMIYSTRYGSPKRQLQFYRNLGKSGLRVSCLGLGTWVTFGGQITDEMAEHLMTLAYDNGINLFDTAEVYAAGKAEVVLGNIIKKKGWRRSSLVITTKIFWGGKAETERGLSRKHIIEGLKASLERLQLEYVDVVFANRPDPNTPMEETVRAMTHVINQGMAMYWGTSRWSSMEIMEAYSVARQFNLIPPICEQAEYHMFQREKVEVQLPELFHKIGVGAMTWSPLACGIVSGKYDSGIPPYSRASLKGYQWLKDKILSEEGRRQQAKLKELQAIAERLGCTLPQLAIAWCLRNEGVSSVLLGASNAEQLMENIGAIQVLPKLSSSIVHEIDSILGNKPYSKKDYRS
Chain of Alpha-2C adrenergic receptor (Homo sapiens) (P18825 whole entry, looked up): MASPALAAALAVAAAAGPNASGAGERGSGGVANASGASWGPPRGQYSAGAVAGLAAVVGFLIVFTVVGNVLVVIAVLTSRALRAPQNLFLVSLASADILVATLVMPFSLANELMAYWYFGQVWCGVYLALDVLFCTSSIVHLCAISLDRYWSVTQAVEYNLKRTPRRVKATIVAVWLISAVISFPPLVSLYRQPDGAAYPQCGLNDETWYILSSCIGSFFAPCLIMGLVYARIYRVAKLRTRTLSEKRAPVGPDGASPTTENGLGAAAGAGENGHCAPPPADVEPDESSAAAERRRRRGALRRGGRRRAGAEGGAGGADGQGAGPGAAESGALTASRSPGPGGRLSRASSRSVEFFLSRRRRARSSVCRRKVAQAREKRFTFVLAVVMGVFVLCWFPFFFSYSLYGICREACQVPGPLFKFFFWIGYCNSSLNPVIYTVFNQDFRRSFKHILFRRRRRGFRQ

| Compound | cell count [1] | inhibition [1] | inhibition of aggregation [2] | nuclei count [2] [%] | inhibition [3] | nuclei count [3] [%] | fluorescence slope [4] | NADPH fluorescence slope [5] | slope [6] | inhibition [7] | inhibition [8] |
| --- | --- | --- | --- | --- | --- | --- | --- | --- | --- | --- | --- |
| Cc1cc(NC(=O)CSc2nccn2-c2ccc(F)cc2)no1 | 433 | -0.3% (inactive) | -13.1% (inactive) | 111 | -184% (inactive) | 114 | -0.6 (inactive) | 9.8e-06 (inactive) | 0.00665 (inactive) | 13.6% (inactive) | 3.73% (inactive) |
| CCC(C)(C(=O)NC1CCCCC1)N(Cc1ccco1)C(=O)c1cnccn1 (stereo not drawn) | 471 | 0.3% (inactive) | 16.1% (inactive) | 89.9 | -23.4% (inactive) | 110 | -0.376 (inactive) | -4.2e-05 (inactive) | 0.00684 (inactive) | 10.7% (inactive) | 27.6% (inactive) |
| O=C(CSc1ncnc2c1oc1ccccc12)Nc1ccccc1C(F)(F)F | 657 | -2.9% (inactive) | -15.8% (inactive) | 69.1 | -13.2% (inactive) | 106 | -0.556 (inactive) | -5.9e-06 (inactive) | 0.00657 (inactive) | -3.61% (inactive) | 1.95% (inactive) |
| COc1ccc2nc3oc(C(=O)N4CCCCC4)cc3cc2c1 | 194 | 1.8% (inactive) | -10.4% (inactive) | 105 | -13.7% (inactive) | 112 | -0.0908 (inactive) | -2.5e-05 (inactive) | 0.00338 (inactive) | -36.8% (inactive) | -132% (inactive) |
| O=C(C1CCCCC1)N1CCC(c2nc3c(nnn3Cc3ccccc3Cl)c(=O)[nH]2)CC1 | 372 | -1.5% (inactive) | -5.2% (inactive) | 110 | -144% (inactive) | 115 | -0.359 (inactive) | -4.8e-05 (inactive) | 0.00569 (inactive) | 11.3% (inactive) | 26.2% (inactive) |
| CC(=O)Nc1ccc(N=Cc2nc(-c3ccc(C)cc3)oc2O)cc1 | 1080 | -11.6% (inactive) | -4% (inactive) | 119 | -287% (inactive) | 132 | -0.281 (inactive) | 1.5e-05 (inactive) | 0.00463 (inactive) | 1.5% (inactive) | -2.56% (inactive) |
| CCOCC(=O)Nc1sc2c(c1C(=O)OCC)CCCC2 | 300 | -1.6% (inactive) | 16.6% (inactive) | 65.8 | -39.3% (inactive) | 116 | -0.347 (inactive) | -5.2e-05 (inactive) | 0.00551 (inactive) | 9.19% (inactive) | 14% (inactive) |
| CCOC(=O)CSc1nnc(Cn2nnc(-c3ccccc3)n2)n1CC | 415 | -0.8% (inactive) | 5.4% (inactive) | 109 | -34.4% (inactive) | 164 | -0.402 (inactive) | 2.4e-05 (inactive) | 0.006 (inactive) | 15.9% (inactive) | 21.4% (inactive) |
| CCCn1c(SCC(=O)Nc2ccccc2C(=O)OCC)nc2c1c(=O)n(C)c(=O)n2C | 225 | -9.1% (inactive) | -9.7% (inactive) | 95.2 | -4.8% (inactive) | 77.3 | -0.402 (inactive) | -3.8e-05 (inactive) | 0.00524 (inactive) | 4.88% (inactive) | 5.62% (inactive) |
| C=CCNS(=O)(=O)c1ccc2nsnc2c1 | 383 | 2.2% (inactive) | 6.3% (inactive) | 89.1 | -33.6% (inactive) | 121 | -0.508 (inactive) | -3.2e-05 (inactive) | 0.0046 (inactive) | -4.18% (inactive) | -2.28% (inactive) |
| Cc1oc2c(CN3CCOCC3)c(O)ccc2c(=O)c1-c1ccc(Br)cc1 | 543 | 1.4% (inactive) | 6.2% (inactive) | 105 | -0.5% (inactive) | 113 | -0.0886 (active) | 3.7e-06 (inactive) | 0.00357 (inactive) | -3.85% (inactive) | 26.2% (inactive) |
| O=C(CSc1nnc2ccccn12)NCCN1C(=O)CSC1=O | 701 | -2.8% (inactive) | -2.4% (inactive) | 94.1 | -218% (inactive) | 130 | -0.608 (inactive) | -5.5e-06 (inactive) | 0.00611 (inactive) | 7.75% (inactive) | 2.81% (inactive) |
| C=CCSc1nc2sc(C)c(C)c2c(=O)[nH]1 | 589 | 1.4% (inactive) | 10.2% (inactive) | 111 | 3.2% (inactive) | 107 | -0.563 (inactive) | -9.3e-06 (inactive) | 0.00785 (inactive) | -11.3% (inactive) | -3.55% (inactive) |
| CCOc1ccc(CNc2ccc3c(c2)ncn3C)cc1 | 174 | -3% (inactive) | -8.8% (inactive) | 72.5 | 4.7% (inactive) | 90.2 | -0.435 (inactive) | -1.3e-05 (inactive) | 0.00471 (inactive) | -27.2% (inactive) | -76.3% (inactive) |
| O=C(NCCSc1c[nH]c2ccccc12)c1ccc(Br)o1 | 564 | 3.9% (inactive) | -4.5% (inactive) | 114 | -35.7% (inactive) | 113 | -0.559 (inactive) | -4.4e-05 (inactive) | 0.00687 (inactive) | 6.55% (inactive) | -6.47% (inactive) |
| N#Cc1c(N)nc2c(c1-c1ccncc1)CCCCC2 | 658 | 3.9% (inactive) | 0% (inactive) | 106 | 4.5% (inactive) | 103 | -0.577 (inactive) | -5.4e-05 (inactive) | 0.00353 (inactive) | 12.7% (inactive) | 12.3% (inactive) |
| C=CCn1c(SCC(=O)c2ccc(OC)cc2)nnc1C(C)NC(=O)c1cccs1 (stereo not drawn) | 661 | -0.6% (inactive) | 1.5% (inactive) | 127 | -44.6% (inactive) | 132 | -0.349 (inactive) | -4e-06 (inactive) | 0.00302 (inactive) | 10.6% (inactive) | 12.5% (inactive) |
| O=C(Nc1cccnc1)c1ccc2c(c1)OCO2 | 696 | -16.9% (inactive) | 19.5% (inactive) | 80.6 | -9.7% (inactive) | 110 | -0.515 (inactive) | -3.5e-05 (inactive) | 0.00618 (inactive) | -19.3% (inactive) | -49.8% (inactive) |
| O=C(O)c1cc(-c2ccccc2Cl)n[nH]1 | 240 | 8% (inactive) | -10.1% (inactive) | 109 | -51% (inactive) | 97.9 | -0.604 (inactive) | -2e-05 (inactive) | 0.00669 (inactive) | 11.2% (inactive) | 22.8% (inactive) |
| O=C(CSc1ncnc2c1cnn2Cc1ccccc1)Nc1ccc2c(c1)OCCO2 | 308 | 0.9% (inactive) | 27.1% (inactive) | 94.9 | 11.1% (inactive) | 94.2 | -0.36 (inactive) | -0.00015 (inactive) | 0.00683 (inactive) | 6.25% (inactive) | 17.7% (inactive) |
| CCC(C)NC(=O)CC1Oc2ccc(C)cc2NC1=O (stereo not drawn) | 585 | -2% (inactive) | 9.7% (inactive) | 100 | -116% (inactive) | 126 | -0.56 (inactive) | -1.5e-05 (inactive) | 0.00629 (inactive) | 2.24% (inactive) | 22.9% (inactive) |
| COc1cccc(-c2cc(C(=O)N3CCCCCC3)no2)c1 | 519 | -11.6% (inactive) | -8.6% (inactive) | 82.4 | -44.3% (inactive) | 116 | -0.522 (inactive) | -3.5e-05 (inactive) | 0.00692 (inactive) | -24.6% (inactive) | -141% (inactive) |
| CCCC(=O)Nc1nnc(CC(=O)N2CCCC2)s1 | 845 | 4.5% (inactive) | 3.1% (inactive) | 106 | -55% (inactive) | 115 | -0.31 (inactive) | -5.4e-05 (inactive) | 0.006 (inactive) | 14.1% (inactive) | 21.6% (inactive) |
| COCCn1c(C)cc(C(=O)COC(=O)CCN2C(=O)c3ccccc3C2=O)c1C | 287 | 3.2% (inactive) | 17.1% (inactive) | 96.8 | -6.1% (inactive) | 97.3 | -0.528 (inactive) | 6.5e-06 (inactive) | 0.00506 (inactive) | 3.96% (inactive) | 4.05% (inactive) |
| Cc1c(C(=O)NCCC2=CCCCC2)oc2ccc(S(=O)(=O)N3CCC4(CC3)OCCO4)cc12 | 643 | 10.9% (inactive) | -35% (inactive) | 113 | -42.7% (inactive) | 106 | -0.413 (inactive) | -5.5e-05 (inactive) | 0.00783 (inactive) | 16.2% (inactive) | 29.4% (inactive) |
| COC(=O)c1ccccc1NC(=O)COc1ccc(S(=O)(=O)N2CCCC2)cc1C | 618 | 7% (inactive) | 10.3% (inactive) | 88.3 | 44.3% (inactive) | 98.4 | -0.405 (inactive) | 4.1e-06 (inactive) | 0.00334 (inactive) | 16.3% (inactive) | 6.91% (inactive) |
| Cc1cccc(CCNC(=O)CCc2nc(-c3ccccc3F)no2)c1 | 357 | 2.8% (inactive) | -1.1% (inactive) | 101 | -2.7% (inactive) | 114 | -0.415 (inactive) | -2.4e-05 (inactive) | 0.00305 (inactive) | -0.595% (inactive) | 2.35% (inactive) |
| CC1Cn2c(nnc2-c2ccc(F)cc2)S1 (stereo not drawn) | 741 | -17.7% (inactive) | -26.8% (inactive) | 119 | -40% (inactive) | 101 | -0.583 (inactive) | -2.2e-05 (inactive) | 0.00604 (inactive) | -1.17% (inactive) | 28.5% (inactive) |
